Source: PubChem BioAssay (NCATS)
Results filed as inconclusive are left out. Active and inactive are the calls of the source. Calls come from the whole dose curve; as a rule, active = well fitted inhibition curve with a large enough effect; inconclusive = small, poorly fitted or top-dose-only effect; inactive = flat fitted curve, though single readings scatter.

Assay: qHTS for Inhibitors of Plasmodium falciparum (DD2) proliferation (AID 504314);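 for activity, negative = inhibition: parasite DNA measured by SYBR Green fluorescence after red cell lysis; plate controls were DMSO vehicle for no effect and artemisinin wells for full effect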
Conditions: P. falciparum Dd2 in erythrocytes, SYBR Green growth, 72 h; series mostly up to 1.12 µM; activity, negative = inhibition: at the top concentration
In short: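 Infected RBCs, 0.3% parasitemia, 2.5% Hct; compound 72 h, 37C/5% CO2; lyse + SYBR Green I, RT overnight, dark; read ex485/em535; normalize to DMSO and artemisinin 0.29 uM.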
Potency is the fitted concentration of half-maximal effect.

Compound	activity, negative = inhibition	Potency
COC/C=C/C1=CC2=CC(=O)C(C)(OC(=O)c3cnc4ccccc4n3)C(=O)C2=CN1c1cccc(C#N)c1 (configuration not stated)	1.99% (inactive)	–
COCCN1C=C2C(=O)C(C)(OC(=O)CCC(=O)OC)C(=O)C(Br)=C2C=C1c1ccc(OC)cc1 (configuration not stated)	2.01% (inactive)	–
CCCC[C@]12Cc3c(ccc4ccccc34)[C@H](O1)C1=C(O2)C(=O)c2ccccc2C1=O	–	1.69 µM (active)
COC(=O)N1C2=C(c3ccccc3[C@@H]1CC(=O)Nc1ccc3cc4ccccc4cc3c1)[C@@H]1C(=O)N(c3ccccc3)C(=O)[C@@H]1[C@H](C)C2	-4.68% (inactive)	–
COC(=O)C1=C(C(=O)OC)[C@@H]2N(C)c3ccccc3[C@@]23C[C@@H](C(=O)OC)N(S(=O)(=O)c2ccc(C)cc2)C3=N1	1.9% (inactive)	–
COC(=O)CCC(=O)OC1(C)C(=O)C2=CN(CC3CC3)C(c3ccc(OC)cc3)=CC2=C(Br)C1=O (configuration not stated)	3.03% (inactive)	–
CCCCC1=CC2=CC(=O)C(C)(OC(=O)CC)C(=O)C2=CN1C1CCCCC1 (configuration not stated)	2.06% (inactive)	–
CCCCC1=CC2=CC(=O)C(C)(OC(=O)CC)C(=O)C2=CN1CCCOC(C)C (configuration not stated)	-2.24% (inactive)	–
COC(=O)C1=C(C(=O)OC)[C@@H]2N(C)c3ccccc3[C@@]23C[C@@H](C(=O)OC)N(C(C)=O)C3=N1	2.43% (inactive)	–
CCOC(=O)NN=C1C[C@@H](O)[C@@H](O)[C@@H]2[C@H]3C(=O)N([C@@H](C)c4ccccc4)C(=O)[C@@H]3CC[C@@H]12	-0.351% [at 6.11 µM] (inactive)	–
CC1(OC(=O)CCc2ccccc2)C(=O)C=C2C=C(c3ccc(C#N)cc3)N(CCc3ccccn3)C=C2C1=O (configuration not stated)	1.05% (inactive)	–
COC(=O)CCCC1=CC2=CC(=O)C(C)(OC(=O)c3cccs3)C(=O)C2=CN1c1ccc(CO)cc1 (configuration not stated)	-0.2% (inactive)	–
